Assay outcomes as filed in PubChem.
Hits are enriched below; roughly 3.5% of the tested compounds scored in any of these assays.
MITF primary: human MITF inhibition, primary screen; O75030; AlphaScreen MITF homodimerization, bead proximity signal; inhibition, % at 2.6 µM; hit rate 0.91% among 650,000; in the data active = inhibition above about 50%
FBW7 activator: activators of human E3 ligase FBW7 | Q969H0 | AlphaScreen FBW7–phospho-cyclin E peptide binding, activator screen | normalized activity (activation), % at 26.1 µM | hit rate 0.13% among 650,000 | AID 1259310; in the data active = normalized activity above about 1.9%;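 also: purified mutant Fbw7 with reduced substrate affinity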
TEAD-YAP block: TEAD-YAP interaction inhibition | HEK-TIYL cells, TEAD-Gal4/YAP UAS-luciferase luminescence | hit rate 1.4% among 640,000 | inhibition, % at 9.12 µM | AID 1259422; in the data active = inhibition above about 32%
GPR151 ag: activates the human receptor GPR151; PathHunter beta-arrestin GPR151 cells, luminescence; hit rate 1% among 650,000; AID 1508602; activation, % at 11.2 µM; in the data active = activation above about 4.9%
Target sequence (Q8TDV0 whole entry, looked up): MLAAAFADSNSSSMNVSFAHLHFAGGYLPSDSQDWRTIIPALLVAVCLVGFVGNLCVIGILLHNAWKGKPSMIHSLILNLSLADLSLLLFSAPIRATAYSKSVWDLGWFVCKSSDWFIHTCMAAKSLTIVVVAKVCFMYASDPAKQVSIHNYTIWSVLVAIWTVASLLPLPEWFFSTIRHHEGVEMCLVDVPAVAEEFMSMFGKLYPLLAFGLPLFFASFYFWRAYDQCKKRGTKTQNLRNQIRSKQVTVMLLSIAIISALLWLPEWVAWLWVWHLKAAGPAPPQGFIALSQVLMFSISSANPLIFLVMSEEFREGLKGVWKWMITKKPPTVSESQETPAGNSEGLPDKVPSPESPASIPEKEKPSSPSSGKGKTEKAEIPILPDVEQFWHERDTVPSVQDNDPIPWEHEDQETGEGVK
GPR151 confirm: human GPR151 activation, confirmation screen; shares compounds with GPR151 ag; GPR151 PathHunter beta-arrestin cells, luminescence, 90 min; % of EA-reagent control over plate median; activation, % at 11.2 µM; 6,700 tested, under 10 active;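 active = mean percent activation across replicates above the confirmation screen cutoff of 4.91%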
GPR119 counter: counter-screen for GPR151 activators: effect on human GPR119. shares compounds with GPR151 ag. GPR119 PathHunter beta-arrestin cells, luminescence, 90 min; 0 = compound-well median, 100 = enzyme-acceptor control. activation, % at 11.2 µM. hit rate 0.3% among 6,700;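 active = mean percent activation in the counterscreen above 29.09%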;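 also: counterscreen on off-target GPR119 to flag nonselective hits from the GPR151 activator screen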
Hits are given with their value; i = inactive; nt = no result shown.

SMILES | MITF primary | FBW7 activator | TEAD-YAP block | GPR151 ag | GPR151 confirm | GPR119 counter
CC(=O)c1oc2ccc3c(C)cc(=O)oc3c2c1-c1ccccc1 | i | i | i | i | nt | nt
Cc1ccc(C(=O)COC(=O)CN2C(=O)C3C4C=CC(C4)C3C2=O)cc1[N+](=O)[O-] (stereo unspecified) | i | i | i | 12.6 | i | i
Cc1[nH]cnc1CN1CC[C@H]2[C@H](CCCN2C(=O)Cc2ccccc2F)C1 | i | i | i | i | nt | nt
COC(=O)c1ccccc1NC(=O)C(C)N(c1cc(C)cc(C)c1)S(C)(=O)=O (stereo unspecified) | i | i | i | i | nt | nt
COc1cccc(/C(O)=C2\C(=O)C(=O)NC2c2ccco2)c1 (stereo unspecified) | i | i | i | i | nt | nt
COc1ccccc1CNS(=O)(=O)c1ccc(F)c(C(=O)Nc2ccc(F)cc2)c1 | i | i | i | 5.4 | i | i
O=C(NCCc1ccccc1)c1c2c(nc3ccccc13)CCCC2 | i | i | i | i | nt | nt
Nc1nc(Nc2ccc(Oc3ccccc3)cc2)cc(-c2csc3ccccc23)n1 | i | i | 52 | 6.7 | i | i
Cc1ccc(NC(=O)Cn2cnc3sc(C(=O)Nc4ccccc4)c(C)c3c2=O)cc1 | i | i | i | 8.9 | i | i
COc1ccc(Nc2nc3[nH]c(=O)cc(O)c3s2)cc1 | i | i | i | i | nt | nt
CCN1C(=O)Cc2ccccc21 | i | i | i | 6.7 | i | i
Nc1cc(Cl)ccc1C(=O)OCC(=O)NCCc1ccc(F)cc1 | i | i | i | i | nt | nt
Cc1c(C(=O)Nc2ccc(Oc3ccccc3)cc2)sc2ncnc(N3CCN(c4ccccn4)CC3)c12 | i | i | i | i | nt | nt
CCOC(=O)c1c(-c2ccc(C)o2)csc1NC(=O)c1cccs1 | i | i | i | 8.2 | i | i
Ic1cccc(-c2nc(-c3ccccn3)no2)c1 | i | i | i | i | nt | nt
COc1ccc(CCNc2nc(N3CCCC3)nc(N3CCCC3)n2)cc1OC | i | i | i | 5.1 | i | i
Nc1c(C(=O)Nc2ccc(Br)cc2)sc2nc3c(cc12)C(=O)CCC3 | i | i | i | i | nt | nt
COc1ccc2oc(-c3ccccc3)c(C(=O)O)c2c1 | i | i | i | i | nt | nt
CCOC(=O)c1c(C)c(C(=O)NCCC(C)C)c(C)n1C | i | i | i | 12 | i | i
O=C(CCC(=O)N/N=C/c1cccc([N+](=O)[O-])c1)N/N=C/c1cccc([N+](=O)[O-])c1 | i | i | i | i | nt | nt
CC1(C)CC(=O)c2c(oc3c(Cl)cc(NS(=O)(=O)c4ccccc4)cc23)C1 | i | i | i | i | nt | nt
CC(O)c1nc2ccccc2n1Cc1cccc(Cl)c1 (stereo unspecified) | i | i | i | 5.2 | i | i
Fc1cccc(CSc2nc(Nc3ccc4c(c3)OCO4)c3ccccc3n2)c1 | i | i | i | 5.0 | i | i
CCCCC[C@@](C)(O)/C=C/[C@@H]1C(C/C=C\CCCC(=O)O)[C@@H](O)C[C@H]1O (stereo partly specified) | i | nt | nt | 7.1 | i | i
CC(=O)Nc1ccc(NC(=S)NC(=O)c2ccccc2[N+](=O)[O-])cc1 | i | i | i | 6.4 | i | i
SMILES | MITF primary | FBW7 activator | TEAD-YAP block | GPR151 ag | GPR151 confirm | GPR119 counter
CCCCOC(=O)C1=C(C)NC(=O)NC1c1ccc(OCCC)cc1 (stereo unspecified) | i | i | i | i | nt | nt
CC1CN(CC(O)COc2ccc(S(=O)(=O)N3CCCC3)cc2[N+](=O)[O-])CC(C)O1 (stereo unspecified) | i | i | i | 5.7 | i | i
O=C(NC1CCN(Cc2ccccc2)CC1)c1csc(NCc2cccnc2)n1 | i | i | i | 5.0 | i | i
OCCN(CC12CC3CC(CC(C3)C1)C2)c1nncc(-c2ccccc2)n1 | i | i | i | i | nt | nt
Cc1cc2nc(C3CCCN3C(=O)CC3(C)C(=O)N=C4C=CC=CN43)[nH]c2cc1C (stereo unspecified) | i | i | i | 8.0 | i | i
CCN(CCn1cccn1)C(=O)CCc1nnc(-c2ccsc2)o1 | i | i | i | i | nt | nt
Cc1csc(NC(=O)CSc2nnc(CSCc3ccc(F)cc3)n2C)n1 | i | i | i | 5.1 | i | i
CC(C)CC(NC(=O)C1CCC(C)CC1)C(=O)Nc1cccnc1 (stereo unspecified) | i | i | i | 7.4 | i | i
Cc1ccc(C(=O)NC(=S)NCC(=O)c2ccccc2)cc1 | i | i | i | i | nt | nt
O=c1nc(-c2ccccc2)c2ccccc2[nH]1 | i | i | i | i | nt | nt
O=C(CCCc1ccccc1)Nc1ccc(Br)cc1C(=O)O | i | i | i | 5.9 | i | i
O=S(=O)(Nc1ccccc1F)c1cccc(S(=O)(=O)c2ccccc2)c1 | i | i | i | 5.3 | i | i
COc1cc(C(=O)n2nc(N)c3cc4ccc(C)cc4nc32)cc(OC)c1OC | i | i | 41.0 | 7.8 | i | i
O=C(c1ccccc1Cl)N1N=C(c2cccnc2)CC1c1ccccc1O (stereo unspecified) | i | i | i | 6.7 | i | i
CC(=O)Nc1ccc(S(=O)(=O)c2ccc(NC(C)=O)c([N+](=O)[O-])c2)cc1[N+](=O)[O-] | i | i | i | 7.5 | i | i
Cc1ccc(CC(=O)Nc2cccc(Br)c2)cc1 | i | i | i | i | nt | nt
Cn1cccc1/C=C1/NC(=S)N(N)C1=O | i | i | i | i | nt | nt
O=C1NCC2=C1C(c1ccccc1O)Nc1ccccc1N2 (stereo unspecified) | i | i | i | 9.2 | i | i
CN(C)c1ncc(CN2CCN(Cc3ccccc3)C(CCO)C2)s1 (stereo unspecified) | i | i | i | i | nt | nt
COc1cccc(-c2nc(CS(=O)(=O)CC(=O)N3CC(C)CC(C)C3)c(C)o2)c1 (stereo unspecified) | i | i | i | i | nt | nt
COc1cc(C=Nc2ccc(C)c(F)c2)ccc1OC(C)=O | i | i | i | 34.4 | i | i
CC(=O)Nc1cccc(Oc2nnc(-c3ccc(C)cc3)c3ccccc23)c1 | i | i | i | i | nt | nt
C=CCNC(=O)c1ccc(C)c(I)c1 | i | i | i | i | nt | nt
O=Cc1cc(Cl)ccc1OCC(=O)Nc1ccc(F)cc1 | i | i | i | 11 | i | i
CCOc1cc(/C=N/NC(=O)C(=O)N/N=C/c2ccc(O)c(OCC)c2)ccc1O | i | i | i | i | nt | nt
SMILES | MITF primary | FBW7 activator | TEAD-YAP block | GPR151 ag | GPR151 confirm | GPR119 counter
CS(=O)(=O)N1N=C(c2ccc(Br)cc2)CC1c1cc2ccccc2nc1Cl (stereo unspecified) | i | i | i | i | nt | nt
CCN1CCN(CCCNC(=O)c2nn(-c3ccc(OC)cc3OC)c(=O)c3ccccc23)CC1 | i | i | i | i | nt | nt
Cc1ccc(-c2cc(C(=O)NN)[nH]n2)cc1 | i | i | i | i | nt | nt
O=C1CCCN1CCCNc1nc(Nc2ccc(C(F)(F)F)cc2)nc2c1ncn2-c1ccsc1 | i | i | i | i | nt | nt
CNC(=O)/C=C/c1cccc(C(F)(F)F)c1 | i | i | i | 6.1 | i | i
CCOC(=O)c1c(C)n(-c2ccccc2)c2c1cc(OC(=O)c1ccc(S(=O)(=O)N3CCOCC3)cc1)c1ccccc12 | i | i | i | i | nt | nt
COC(=O)c1ccc(/C=C2\N=C(c3ccc(Cl)cc3)OC2=O)cc1 | i | i | i | i | nt | nt
